Experimental data: PubChem BioAssay (NCI)
This is part of a sample that, as a whole, favours compounds with a hit. Of some 83,000 tested, about 20% had one in any assay.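 Single-concentration screen, 48 h exposure, 96-well plates. Endpoint: percent growth. Below 10 = active.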 Activity calls are given as the source filed them.

What was measured:
Experiment in all cases: NCI-60 one-dose screen, 48 h (100 = growth as untreated, 0 = no growth, -100 = all killed)
Settings in all cases: 10 µM unless noted
NCI-H23 lung = system: NCI-H23 lung
NCI-H226 lung = system: NCI-H226 lung
NCI-H322M lung = system: NCI-H322M lung
HOP-62 NSCLC = system: HOP-62 NSCLC
NCI-H460 lung = system: NCI-H460 lung
HOP-92 NSCLC = system: HOP-92 NSCLC
NCI-H522 lung = system: NCI-H522 lung
A549/ATCC NSCLC = system: A549/ATCC NSCLC
786-0 renal = system: 786-0 renal
COLO 205 colon = system: COLO 205 colon
DU-145 prostate = system: DU-145 prostate
K-562 leukemia = system: K-562 leukemia
MALME-3M melanoma = system: MALME-3M melanoma
MDA-MB-231 breast = system: MDA-MB-231 breast
RXF 393 renal = system: RXF 393 renal
SF-268 CNS = system: SF-268 CNS
SF-295 CNS = system: SF-295 CNS
SF-539 CNS = system: SF-539 CNS
UACC-257 melanoma = system: UACC-257 melanoma
M14 melanoma = system: M14 melanoma

Measured: growth

COc1cc2c(=O)n(CC3CCCCC3)c3c4cc[nH]c4ncc3c2cc1OC
inactive: NCI-H23 lung 45.3% | NCI-H226 lung 34.5% | NCI-H322M lung 59% | HOP-62 NSCLC 19.2% | NCI-H460 lung 21.1% | NCI-H522 lung 35.1% | A549/ATCC NSCLC 31.6% | 786-0 renal 46.4% | DU-145 prostate 50.3% | MALME-3M melanoma 65.9% | MDA-MB-231 breast 25.5% | SF-268 CNS 28.8% | SF-295 CNS 42.9% | UACC-257 melanoma 84.9% | M14 melanoma 49.2%
active: HOP-92 NSCLC 1.65% | COLO 205 colon 6.79% | K-562 leukemia 5.36% | RXF 393 renal -4.27% | SF-539 CNS -7.56%

CCN(CC)CC(O)CNc1c2ccc([N+](=O)[O-])cc2nc2cc(OC)c(OC)cc12 (stereo not given)
active: NCI-H23 lung -27.2% | NCI-H226 lung -39.1% | NCI-H322M lung -43.5% | HOP-62 NSCLC -51% | NCI-H460 lung -49.6% | HOP-92 NSCLC -57.4% | NCI-H522 lung -65.6% | A549/ATCC NSCLC -22% | 786-0 renal -8.36% | COLO 205 colon -71% | DU-145 prostate -29.9% | K-562 leukemia 3.2% | MALME-3M melanoma -82% | MDA-MB-231 breast -71.9% | RXF 393 renal -43.4% | SF-268 CNS -35.2% | SF-295 CNS -8.54% | SF-539 CNS -35.7% | UACC-257 melanoma -33.5% | M14 melanoma -56.7%

CC(C)(C)n1cc(-c2ccnc(NCCNS(=O)(=O)c3ccccc3)c2)c(-c2cccc(O)c2)n1
inactive: NCI-H23 lung 70.3% | NCI-H226 lung 60.4% | NCI-H322M lung 78.1% | HOP-62 NSCLC 82.5% | NCI-H460 lung 36.7% | HOP-92 NSCLC 77.8% | NCI-H522 lung 57.7% | A549/ATCC NSCLC 47.1% | 786-0 renal 18.5% | DU-145 prostate 68.9% | MALME-3M melanoma 59.4% | MDA-MB-231 breast 42.7% | RXF 393 renal 61.6% | SF-268 CNS 63.3% | SF-295 CNS 48.3% | SF-539 CNS 52.2% | UACC-257 melanoma 65.8% | M14 melanoma 53.9%
active: COLO 205 colon 6.61% | K-562 leukemia 7.69%

CC[C@H](Nc1ncnc(N)c1C(N)=O)c1nc2cccc(NCc3ccc(C(=O)NO)cc3)c2c(=O)n1-c1ccccc1
inactive: NCI-H23 lung 91.7% | NCI-H226 lung 102% | NCI-H322M lung 86.9% | HOP-62 NSCLC 78% | NCI-H460 lung 79.5% | HOP-92 NSCLC 21.5% | NCI-H522 lung 35.9% | A549/ATCC NSCLC 98.2% | 786-0 renal 90.3% | COLO 205 colon 78.3% | DU-145 prostate 97.6% | K-562 leukemia 55.6% | MALME-3M melanoma 67.2% | MDA-MB-231 breast 83.8% | RXF 393 renal 55.2% | SF-268 CNS 90.1% | SF-295 CNS 93.2% | SF-539 CNS 75.1% | UACC-257 melanoma 63.4% | M14 melanoma 95.9%

CSc1[nH]c2ncnc(N)c2c1C#N
inactive: NCI-H23 lung 91.4% | NCI-H226 lung 73.6% | NCI-H322M lung 82.9% | HOP-62 NSCLC 94.9% | NCI-H460 lung 99.6% | HOP-92 NSCLC 118% | NCI-H522 lung 82.6% | A549/ATCC NSCLC 101% | 786-0 renal 99.7% | COLO 205 colon 117% | DU-145 prostate 101% | K-562 leukemia 84.6% | MALME-3M melanoma 107% | MDA-MB-231 breast 98.8% | RXF 393 renal 151% | SF-268 CNS 113% | SF-295 CNS 105% | SF-539 CNS 96.3% | UACC-257 melanoma 124% | M14 melanoma 95.1%

N#Cc1c(N)nc(N)nc1Nc1ccc(Br)cc1
inactive: NCI-H23 lung 102% | NCI-H226 lung 83.9% | NCI-H322M lung 89.9% | HOP-62 NSCLC 119% | NCI-H460 lung 96.7% | HOP-92 NSCLC 92.3% | NCI-H522 lung 70.9% | A549/ATCC NSCLC 78.2% | 786-0 renal 123% | COLO 205 colon 135% | DU-145 prostate 98.7% | K-562 leukemia 99% | MALME-3M melanoma 107% | MDA-MB-231 breast 87.3% | RXF 393 renal 94.3% | SF-268 CNS 92.5% | SF-295 CNS 91% | SF-539 CNS 89.6% | UACC-257 melanoma 92% | M14 melanoma 163%

CCC(=O)Oc1ccc(/C(=C(\C)c2ccccc2)c2ccc(OCCN(CC)CC)cc2)cc1
inactive: NCI-H23 lung 89.1% | NCI-H226 lung 95.8% | NCI-H322M lung 96.2% | HOP-62 NSCLC 95.3% | NCI-H460 lung 80.9% | HOP-92 NSCLC 61% | NCI-H522 lung 73.5% | A549/ATCC NSCLC 84.9% | 786-0 renal 70.1% | COLO 205 colon 74.6% | DU-145 prostate 102% | K-562 leukemia 23% | MALME-3M melanoma 80.3% | MDA-MB-231 breast 89.7% | RXF 393 renal 93.4% | SF-268 CNS 85.5% | SF-295 CNS 95.2% | SF-539 CNS 76.9% | UACC-257 melanoma 87.4% | M14 melanoma 69%

COc1nc2c(cc1S(=O)(=O)c1ccccc1)CCc1c-2cnn1-c1ccc(Cl)cc1
inactive: NCI-H23 lung 89.5% | NCI-H226 lung 92.1% | NCI-H322M lung 101% | HOP-62 NSCLC 86.5% | NCI-H460 lung 99.2% | HOP-92 NSCLC 80.3% | NCI-H522 lung 81.1% | A549/ATCC NSCLC 95.4% | 786-0 renal 79.5% | COLO 205 colon 118% | DU-145 prostate 110% | K-562 leukemia 97.2% | MALME-3M melanoma 96.8% | MDA-MB-231 breast 95.3% | RXF 393 renal 96.2% | SF-268 CNS 104% | SF-295 CNS 88.3% | SF-539 CNS 100% | UACC-257 melanoma 106% | M14 melanoma 97.5%
